The text below walks through data of PubChem BioAssay (NCATS).

Several values for one entry are separate records, joined by “and”; a condition that tells them apart may be missing. Equal entries are not always repeated. Inconclusive results are not listed. Where a call stands in place of a potency, no number is given. Activity calls are given as the source filed them. Calls come from the whole dose curve; as a rule, active = well fitted curve in the direction sought with a large enough effect; inconclusive = small, poorly fitted or top-dose-only effect, or another doubt; inactive = no such curve, though single readings can be large; an effect the other way counts as inactive or inconclusive. Square brackets hold non-standard residues; d marks the D form. Peptide text beside a SMILES is read from it. * marks the point of attachment. pGlu = O=C1CC[C@@H](C(=O)O)N1; Thz = O=C(O)[C@@H]1CSCN1; PhAc = O=C(Cc1ccccc1)*

Chain of Cellular tumor antigen p53 (Homo sapiens) (P04637 whole entry, looked up): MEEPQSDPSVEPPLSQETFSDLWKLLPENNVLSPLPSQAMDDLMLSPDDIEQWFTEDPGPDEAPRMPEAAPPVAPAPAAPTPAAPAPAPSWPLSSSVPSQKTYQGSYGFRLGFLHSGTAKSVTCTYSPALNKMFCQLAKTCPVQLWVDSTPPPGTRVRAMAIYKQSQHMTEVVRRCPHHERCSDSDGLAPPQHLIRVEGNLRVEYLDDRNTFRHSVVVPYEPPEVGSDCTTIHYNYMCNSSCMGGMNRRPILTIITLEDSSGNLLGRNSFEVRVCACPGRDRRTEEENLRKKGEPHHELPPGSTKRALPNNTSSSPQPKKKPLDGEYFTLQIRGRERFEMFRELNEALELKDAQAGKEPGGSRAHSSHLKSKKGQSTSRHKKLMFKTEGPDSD

The target in the first test is Cellular tumor antigen p53 (Homo sapiens) (UniProt P04637). The experiment in a line: Primary qHTS for small molecule compounds that upregulate eGFP-tagged delta133p53alpha (in N-terminal) cells. (AID 2060322). Note: nearly all actives have a fitted effect of over 75% in size. Note: potency is the fitted concentration of half-maximal effect. The following applies: NCI-H358 eGFP-delta133p53alpha fluorescence, 24 h; activation: stronger effect = higher value. The procedure, abridged:
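NCI-H358 cells pre-induced 24 h with 10 ng/ml doxycycline to express N-terminal eGFP-delta133p53alpha, then dosed 24 h at 37C without doxycycline; fixed, Hoechst-stained, GFP intensity by laser scanning cytometry, normalized to DMSO (0%) and 57.5 uM 5-azacytidine (100%).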
Regarding `Cc1nc(C(=O)N2CCC[C@H]2Cc2nnc(-c3ccccc3)o2)c(-c2ccccc2F)s1`, the activation is 3.82% (inactive). In the case of `NS(=O)(=O)c1ccc(N2N=C(c3ccccc3)CC2c2ccccc2)cc1` (configuration not stated), the activation was -18.6% (inactive). `C[C@H](Oc1cc(-c2cnn(C3CCNCC3)c2)cnc1N)c1c(Cl)ccc(F)c1Cl`: the activation was 14.8% (inactive).

As for `Nc1ncnc2c1c(-c1ccc(Oc3ccccc3)cc1)nn2[C@@H]1CCCNC1`, the activation is 20% (inactive). Turning to `CC1(C)CC(NC(=O)C(=O)Nc2ccc(Br)cc2)CC(C)(C)N1`, the Potency is 13.5 µM (active). Turning to `CCCCS(=O)(=O)NC(Cc1ccc(OCCCCC2CCNCC2)cc1)C(=O)O` (configuration not stated), the activation is 12.9% (inactive).

As for `CCOC(=O)C(CCc1ccccc1)NC1CCCN2CCCC(C(=O)O)N2C1=O` (configuration not stated), the activation is -9.55% (inactive). With `CN1CCC(Nc2nc(Nc3ccc(Oc4ccccc4)cc3)c3c(=O)[nH]cc(Br)c3n2)CC1`, the Potency was 10.7 µM (active).

For `C[C@@H](NC(=O)c1cc(C(=O)N[C@@H](Cc2ccccc2)[C@H](O)CNC2CC2)cc(N(C)S(C)(=O)=O)c1)c1ccccc1`, the activation was -12.4% (inactive).

On to `Cc1cc(C)c(S(=O)(=O)N(Cc2ccc(-c3cccc(S(C)(=O)=O)c3)cc2)Cc2ccc(C(F)(F)F)o2)c(C)c1`, for which the activation is -0.955% (inactive). As to `C[C@@H](O)[C@H](NC(=O)c1ccc(C#Cc2ccc(CN3CCOCC3)cc2)cc1)C(=O)NO`, the activation is -6.68% (inactive). As to `CC(C)(C)c1ccc2c(c1)CC[C@H]2NC(=O)Nc1cccc2[nH]ncc12`, the activation is -6.68% (inactive). Same read-out and setting: to `COc1c(C)cnc(Cn2cc(C#CCC(C)(C)O)c3c(Cl)nc(N)nc32)c1C` belongs -10% (inactive); to `O=C1CC[C@@H](C(=O)N2CSC[C@H]2C(=O)O)N1` ([pGlu]-[Thz]-OH), 1.43% (inactive).

Turning to `O=C(O)C1CN(Cc2ccc(-c3nc4cc(Cc5ccccc5F)ccc4s3)c(F)c2)C1`, the activation is -12.4% (inactive). On to `Cc1cc(C)c(-n2cc(C)c3c(Cl)nc(C)nc32)c(C)c1`, for which the activation was -3.82% (inactive). With `CNC(=O)c1ccccc1Nc1nc(Nc2ccc(N3CCNCC3)cc2)ncc1Cl`, the Potency is 1.35 µM (active).

Regarding `CS(=O)(=O)Nc1ccc2oc3c(OC(F)F)ccc(C(=O)Nc4c(Cl)cncc4Cl)c3c2c1`, the activation is 22% (inactive). Still for that read-out and setting: to `CC(C)(N)c1ncc(-c2ccc(OC(F)(F)F)cc2)[nH]1` belongs -2.86% (inactive); to `COc1cccc(-c2ccc([C@@H](Oc3cc(-c4ccc(C[C@H](N)C(=O)O)cc4)nc(N)n3)C(F)(F)F)cc2)c1`, -13.4% (inactive); to `CN1CCC(NC(=O)c2cc(-c3c(O)cc(O)cc3Oc3ccc([N+](=O)[O-])cc3)on2)CC1`, 5.25% (inactive). As to `OCC(O)CN1CCN(c2ccccc2)CC1` (configuration not stated), the activation is -0.837% (inactive) and 0.955% (inactive).

For `O=C(Nc1ccccc1)c1ccc(Nc2nnc(-c3ccc(O)cc3)c3ccccc23)cc1`, the activation is 2.39% (inactive). For `O=C(NCc1ccccc1)c1ccc2c(=O)n(-c3cccc(C(F)(F)F)c3)c(=S)[nH]c2c1`, the activation was -9.55% (inactive). Take `COc1ccc2[nH]c3c(-c4cccc5ccccc45)nccc3c2c1`: the Potency was 26.9 µM (active).

In the case of `CN(C1CCc2c(c3ccccc3n2CC(=O)O)C1)S(=O)(=O)c1ccc(F)cc1` (configuration not stated), the activation was -3.55% (inactive) and 0% (inactive) and -0.955% (inactive). Consider `CCOC(CN1CCN(CC(C)C(=O)c2ccccc2)CC1)c1ccccc1` (configuration not stated), for which the activation was -4.18% (inactive) and 4.3% (inactive).

In a further test the target is Aldehyde dehydrogenase, mitochondrial (Homo sapiens) (UniProt P05091). In words: qHTS for Inhibitors of the Aldehyde Dehydrogenase Family (ALDH2) Primary screen (AID 2061308). Note: nearly all actives have a fitted effect of over 55% in size. The following applies: ALDH2 enzyme inhibition qHTS, 1536-well; series mostly up to 56 µM.
As to `CC(C)c1ccccc1OC(=O)NCCc1ccc2ccccc2c1`, the Potency result was “inactive”. Same read-out and setting: the entry for `CCN1CCN(Cc2ccc(NC(=O)c3ccc(C)c(Oc4ncnc5[nH]c(C)cc45)c3)cc2C(F)(F)F)CC1` is “inactive”. The same measure, in the same setting: the entry for `CCCC(Nc1nc(-c2ccc(NC(=O)NCC)c(OC)c2)ncc1C)c1cccnc1` (configuration not stated) is “inactive”; for `CNC(=O)O[C@H]1COc2ccc(N3CCN(C4COC4)CC3)cc2[C@@H]1NC(=O)c1ccc(F)cc1` it is “inactive”; for `CC(NCCCc1cccc(C(F)(F)F)c1)c1cccc2ccccc12` (configuration not stated) it is “inactive”. Still for that read-out and setting: the entry for `CCCCc1ccc(C(=O)Nc2cc(-c3ccc(Cl)cc3)nn2-c2ccc(Cl)cc2)cc1` is “inactive”; for `O=C(Nc1cccc(C(F)(F)F)c1)Nc1ccc(Br)cc1-c1nn[nH]n1` it is “inactive”. Regarding `O=C(NCCCN1CCC2(CC1)OCc1ccccc12)[C@H]1CCCN1Cc1ccccc1`, the Potency entry is “inactive”. On the same count and under the same terms, to `CCc1cc2c(=O)c(-c3nc4ccccc4s3)coc2c(CN2CCCCC2)c1O` belongs “inactive”; to `CCOC(=O)CNC(=O)[C@@H]1CCCN1C(=O)Cc1ccccc1` (PhAc-Pro-Gly-OEt), “inactive”.

`CCCCOc1cc(C(=O)OCCN(CC)CC)ccc1N`: the Potency result is “inactive”. Consider `CC(C)(C)c1cc(Br)cc([C@H](CC(=O)O)NC(=O)CNC(=O)c2cc(O)cc(NC3=NCC(O)CN3)c2)c1` (some centres not stated), for which the Potency entry is “inactive”. The same measure, in the same setting: the entry for `Cc1cc(C(=O)N2CCCCc3ccccc32)ccc1CNC(=O)N1CCC[C@H]1C(=O)N(C)C` is “inactive”; for `Cc1nc(C(=O)N2CCC[C@H]2Cc2nnc(-c3ccccc3)o2)c(-c2ccccc2F)s1` it is “inactive”.

For `NS(=O)(=O)c1ccc(N2N=C(c3ccccc3)CC2c2ccccc2)cc1` (configuration not stated), the Potency result is “inactive”. On the same count and under the same terms, to `C[C@H](Oc1cc(-c2cnn(C3CCNCC3)c2)cnc1N)c1c(Cl)ccc(F)c1Cl` belongs “inactive”; to `Nc1ncnc2c1c(-c1ccc(Oc3ccccc3)cc1)nn2[C@@H]1CCCNC1`, “inactive”. On the same count and under the same terms, the entry for `CC1(C)CC(NC(=O)C(=O)Nc2ccc(Br)cc2)CC(C)(C)N1` is “inactive”; for `CCCCS(=O)(=O)NC(Cc1ccc(OCCCCC2CCNCC2)cc1)C(=O)O` (configuration not stated) it is “inactive”; for `CCOC(=O)C(CCc1ccccc1)NC1CCCN2CCCC(C(=O)O)N2C1=O` (configuration not stated) it is “inactive”.

Regarding `CN1CCC(Nc2nc(Nc3ccc(Oc4ccccc4)cc3)c3c(=O)[nH]cc(Br)c3n2)CC1`, the Potency result was “inactive”. Consider `C[C@@H](NC(=O)c1cc(C(=O)N[C@@H](Cc2ccccc2)[C@H](O)CNC2CC2)cc(N(C)S(C)(=O)=O)c1)c1ccccc1`, for which the Potency result is “inactive”.

On to `Cc1cc(C)c(S(=O)(=O)N(Cc2ccc(-c3cccc(S(C)(=O)=O)c3)cc2)Cc2ccc(C(F)(F)F)o2)c(C)c1`, for which the Potency entry is “inactive”.

For `C[C@@H](O)[C@H](NC(=O)c1ccc(C#Cc2ccc(CN3CCOCC3)cc2)cc1)C(=O)NO`, the Potency result is “inactive”. The same measure, in the same setting: to `CC(C)(C)c1ccc2c(c1)CC[C@H]2NC(=O)Nc1cccc2[nH]ncc12` belongs “inactive”. Same read-out and setting: the entry for `COc1c(C)cnc(Cn2cc(C#CCC(C)(C)O)c3c(Cl)nc(N)nc32)c1C` is “inactive”.

For `O=C1CC[C@@H](C(=O)N2CSC[C@H]2C(=O)O)N1` ([pGlu]-[Thz]-OH), the Potency result was “inactive”. With `O=C(O)C1CN(Cc2ccc(-c3nc4cc(Cc5ccccc5F)ccc4s3)c(F)c2)C1`, the activity change, negative = inhibition is -1.77% [at 11.2 µM] (inactive). As to `Cc1cc(C)c(-n2cc(C)c3c(Cl)nc(C)nc32)c(C)c1`, the Potency result was “inactive”. Still for that read-out and setting: the entry for `CNC(=O)c1ccccc1Nc1nc(Nc2ccc(N3CCNCC3)cc2)ncc1Cl` is “inactive”; for `CS(=O)(=O)Nc1ccc2oc3c(OC(F)F)ccc(C(=O)Nc4c(Cl)cncc4Cl)c3c2c1` it is “inactive”; for `CC(C)(N)c1ncc(-c2ccc(OC(F)(F)F)cc2)[nH]1` it is “inactive”. Still for that read-out and setting: the entry for `COc1cccc(-c2ccc([C@@H](Oc3cc(-c4ccc(C[C@H](N)C(=O)O)cc4)nc(N)n3)C(F)(F)F)cc2)c1` is “inactive”. On the same count and under the same terms, the entry for `CN1CCC(NC(=O)c2cc(-c3c(O)cc(O)cc3Oc3ccc([N+](=O)[O-])cc3)on2)CC1` is “inactive”; for `OCC(O)CN1CCN(c2ccccc2)CC1` (configuration not stated) it is “inactive”.

As to `O=C(Nc1ccccc1)c1ccc(Nc2nnc(-c3ccc(O)cc3)c3ccccc23)cc1`, the Potency entry is “inactive”. Turning to `O=C(NCc1ccccc1)c1ccc2c(=O)n(-c3cccc(C(F)(F)F)c3)c(=S)[nH]c2c1`, the Potency entry is “inactive”. As for `COc1ccc2[nH]c3c(-c4cccc5ccccc45)nccc3c2c1`, the Potency entry was “inactive”. Turning to `CN(C1CCc2c(c3ccccc3n2CC(=O)O)C1)S(=O)(=O)c1ccc(F)cc1` (configuration not stated), the Potency result was “inactive”.

Consider `CCOC(CN1CCN(CC(C)C(=O)c2ccccc2)CC1)c1ccccc1` (configuration not stated), for which the Potency entry was “inactive”.
